PubChem BioAssay (NCI)
About 79,000 compounds went through this panel and 15% of them were active in at least one assay; those are over-represented in the sample as a whole. The source made the active and inactive calls. Rule as the data show it: active = growth inhibition above about 70%; inactive = the rest.

Legend:
[1] = NCI Yeast Anticancer Drug Screen. Data for the mec2-1 strain (AID 157); details: S. cerevisiae mec2-1 strain, active compounds read high
Summary of the method: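 Using mec2-1 yeast: add compound, measure growth, express inhibition versus vehicle-treated cultures.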

[2] = NCI Yeast Anticancer Drug Screen. Data for the cln2 rad14 strain (AID 165);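 also: 0% = growth equal to vehicle treated cultures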; details: S. cerevisiae cln2 rad14 strain, active compounds read high
Summary of the method: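 Yeast strain cln2 rad14, bearing defects in cell cycle control and DNA repair, serves as the test system; values reflect growth inhibition compared with vehicle.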

[3] = NCI Yeast Anticancer Drug Screen. Data for the bub3 strain (AID 167); details: S. cerevisiae bub3 mutant strain, active compounds read high
Summary of the method: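 Growth of a checkpoint-deficient yeast mutant is measured after compound exposure. Values represent inhibition relative to vehicle.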

[4] = NCI Yeast Anticancer Drug Screen. Data for the wt2 strain (AID 169);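 also: 0% = growth of vehicle-treated yeast cultures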; details: S. cerevisiae wt2 strain growth inhibition, active compounds read high
Summary of the method: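 Treated yeast vs. vehicle-treated yeast: growth inhibition determined.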

[5] = NCI Yeast Anticancer Drug Screen. Data for the mlh1 strain (AID 171);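 also: 0% = growth of vehicle-treated control cultures of the same strain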; details: S. cerevisiae mlh1 strain growth inhibition, active compounds read high
Summary of the method: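 A yeast strain with a defined genetic lesion serves as the test organism. Cultures receive compound or vehicle, and growth is measured.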

[6] = NCI Yeast Anticancer Drug Screen. Data for the sgs1 strain (AID 173);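 also: 0% = growth of vehicle-only control cultures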; details: S. cerevisiae sgs1 mutant, active compounds read high
Summary of the method: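 A genetically defined yeast mutant is incubated with the test compound, and its growth is compared to that of the same strain given vehicle.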

[7] = NCI Yeast Anticancer Drug Screen. Data for the mlh1 rad18 strain (AID 175); details: S. cerevisiae mlh1 rad18 strain growth inhibition, active compounds read high
Summary of the method: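 Steps: expose repair-defective yeast to compound; measure growth; express inhibition against vehicle-treated controls.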

[8] = NCI Yeast Anticancer Drug Screen. Data for the rad18 strain (AID 177); details: S. cerevisiae rad18 mutant growth inhibition, active compounds read high
Summary of the method: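 Measured value is growth inhibition of a yeast strain bearing a DNA repair alteration, referenced to vehicle-treated cells.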

[9] = NCI Yeast Anticancer Drug Screen. Data for the rad52 strain (AID 147);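 also: 0% = growth of vehicle-treated control cultures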; details: S. cerevisiae rad52 mutant growth inhibition, active compounds read high
Summary of the method: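 Here a repair-compromised yeast strain receives each compound; its growth is then quantified and normalised to vehicle-only controls.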

[10] = NCI Yeast Anticancer Drug Screen. Data for the wt1 strain (AID 149);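 also: 0% = growth of vehicle-treated wt1 cultures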; details: S. cerevisiae wt1 strain (SPY 50644) growth inhibition, active compounds read high
Summary of the method: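 Readout: yeast growth inhibition, normalised to vehicle controls, in the wt1 strain exposed to test compounds.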

[11] = NCI Yeast Anticancer Drug Screen. Data for the rad50EPP+ strain (AID 151);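 also: 0% = growth of vehicle-treated control cultures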; details: S. cerevisiae rad50 mutant strain, active compounds read high
Summary of the method: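 Read-out is yeast growth inhibition relative to vehicle; cells used were the rad50EPP+ strain.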

[12] = NCI Yeast Anticancer Drug Screen. Data for the mgt1 strain (AID 153); details: S. cerevisiae mgt1 mutant growth inhibition, active compounds read high
Summary of the method: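 Measured: inhibition of mgt1 yeast growth by compound, normalized to vehicle-treated cultures.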

[13] = NCI Yeast Anticancer Drug Screen. Data for the rad50 strain (AID 155);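 also: 0% = growth of vehicle-only cultures of the same strain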; details: S. cerevisiae rad50 strain growth inhibition, active compounds read high
Summary of the method: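 Compounds were tested on a yeast strain with an engineered DNA damage repair alteration; the reported value is growth inhibition normalised to vehicle treatment.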

[14] = NCI Yeast Anticancer Drug Screen. Data for the sgs1 mgt1 strain (AID 161);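 also: 0% = growth of cultures given vehicle only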; details: S. cerevisiae sgs1 mgt1 strain, active compounds read high
Summary of the method: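 Yeast cells carrying a defined DNA-repair defect were exposed to test compounds. Growth inhibition was measured relative to vehicle-treated controls.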

[15] = NCI Yeast Anticancer Drug Screen. Data for the CLN2oe strain (AID 163);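 also: 0% = growth of vehicle-only control cultures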; details: S. cerevisiae CLN2oe strain, active compounds read high
Summary of the method: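 Whole-cell yeast growth assay. A strain engineered for altered cell-cycle control received compound, and inhibition relative to vehicle-treated cultures was recorded.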

[16] = NCI Yeast Anticancer Drug Screen. Data for the rad14 strain (AID 159);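 also: 0% = growth of vehicle-treated control cultures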; details: S. cerevisiae rad14 strain growth inhibition, active compounds read high
Summary of the method: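 Compound-treated yeast with a defined DNA-repair lesion; growth inhibition normalised to vehicle-treated cultures.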

[17] = at 5.0 µM (retest, dose inferred, filed as 0.5)
[18] = at 50.0 µM (retest, dose inferred, filed as 5.0)

Measured: growth inhibition

O=C(O)c1ccccc1-c1ccccc1C(=O)Nc1ccc2c(c1)Cc1ccccc1-2
active: [1]; at 50.0 µM 73.5% | [1]; at 100.0 µM 99% | [2]; at 50.0 µM 92.3% | [3]; at 50.0 µM 83.2% | [3]; at 100.0 µM 96% | [4]; at 100.0 µM 96% | [5]; at 100.0 µM 97% | [6]; at 100.0 µM 94% | [7]; at 50.0 µM 76.5% | [8]; at 100.0 µM 90%
inactive: [1]; [17] 4% | [1]; at 11.0 µM 22% | [1]; at 33.0 µM 64% | [1]; [18] 23% | [2]; [17] -27% | [2]; [18] 46% | [3]; at 1.2 µM 4% | [3]; at 3.7 µM 7% | [3]; [17] -24% | [3]; at 11.0 µM 27% | [3]; at 33.0 µM 67% | [3]; [18] 22% | [4]; at 1.2 µM 3% | [4]; at 3.7 µM 7% | [4]; at 11.0 µM 16% | [4]; at 33.0 µM 59% | [5]; at 1.2 µM 7% | [5]; at 3.7 µM 12% | [5]; at 11.0 µM 22% | [5]; at 33.0 µM 51% | [6]; at 1.2 µM 1% | [6]; at 3.7 µM 6% | [6]; at 11.0 µM 17% | [6]; at 33.0 µM 59% | [7]; [17] 6% | [7]; [18] 54% | [8]; at 1.2 µM 4% | [8]; at 3.7 µM 7% | [8]; at 11.0 µM 17% | [8]; at 33.0 µM 49%

CC(C)NC(=O)OCc1c(COC(=O)NC(C)C)c(-c2ccc(Cl)c(Cl)c2)n2c1CCC2
inactive: [9]; at 1.2 µM -38% | [9]; at 3.7 µM -28% | [9]; at 11.0 µM -19% | [9]; at 33.0 µM 1% | [9]; at 100.0 µM 68% | [10]; at 1.2 µM -38% | [10]; at 3.7 µM -34% | [10]; at 11.0 µM -45% | [10]; at 33.0 µM -32% | [10]; at 100.0 µM 30% | [11]; at 1.2 µM -23% | [11]; at 3.7 µM -18% | [11]; at 11.0 µM -5% | [11]; at 33.0 µM -18% | [11]; at 100.0 µM -4% | [12]; at 1.2 µM -60% | [12]; at 3.7 µM -48% | [12]; at 11.0 µM -59% | [12]; at 33.0 µM -39% | [13]; at 1.2 µM -35% | [13]; at 3.7 µM -29% | [13]; [17] 8% | [13]; at 11.0 µM -24% | [13]; at 33.0 µM 1% | [13]; [18] 44% | [13]; at 50.0 µM 58.6% | [13]; at 100.0 µM 63% | [1]; at 1.2 µM -71% | [1]; at 3.7 µM -61% | [1]; [17] -1% | [1]; at 11.0 µM -56% | [1]; at 33.0 µM -53% | [1]; [18] 8% | [1]; at 50.0 µM 47.6% | [1]; at 100.0 µM 47% | [14]; [17] 9% | [14]; at 50.0 µM 23% | [15]; at 1.2 µM 4% | [15]; at 3.7 µM 0% | [15]; at 11.0 µM 4% | [15]; at 33.0 µM 11% | [15]; at 100.0 µM 32% | [2]; [17] 23% | [2]; [18] 24% | [2]; at 50.0 µM 3.3% | [3]; at 1.2 µM -65% | [3]; at 3.7 µM -66% | [3]; [17] 18% | [3]; at 11.0 µM -69% | [3]; at 33.0 µM -34% | [3]; at 50.0 µM 17.4% | [3]; at 100.0 µM 63% | [4]; at 1.2 µM -31% | [4]; at 3.7 µM -21% | [4]; at 11.0 µM -31% | [4]; at 33.0 µM -36% | [4]; at 100.0 µM 26% | [5]; at 1.2 µM -44% | [5]; at 3.7 µM -71% | [5]; at 11.0 µM -69% | [5]; at 33.0 µM -40% | [6]; at 1.2 µM -21% | [6]; at 3.7 µM -17% | [6]; at 11.0 µM -1% | [6]; at 33.0 µM 12% | [7]; [17] 13% | [7]; [18] 68% | [7]; at 50.0 µM 69.2% | [8]; at 1.2 µM -17% | [8]; at 3.7 µM 2% | [8]; at 11.0 µM 1% | [8]; at 33.0 µM 34%
active: [12]; at 100.0 µM 76% | [14]; [18] 72% | [3]; [18] 79% | [5]; at 100.0 µM 76% | [6]; at 100.0 µM 80% | [8]; at 100.0 µM 84%

C[CH2][Sn]([CH2]C)([O]C(=O)C(OC(C)=O)c1ccccc1)[O]C(=O)C(OC(C)=O)c1ccccc1 (stereo unspecified)
active: [9]; at 33.0 µM 71% | [9]; at 100.0 µM 92% | [10]; at 100.0 µM 91% | [13]; at 100.0 µM 91% | [1]; at 100.0 µM 91% | [15]; at 100.0 µM 90% | [3]; at 100.0 µM 88% | [4]; at 100.0 µM 93% | [5]; at 100.0 µM 93% | [6]; at 33.0 µM 78% | [6]; at 100.0 µM 94% | [8]; at 33.0 µM 77% | [8]; at 100.0 µM 92%
inactive: [9]; at 1.2 µM 3% | [9]; at 3.7 µM 3% | [9]; at 11.0 µM 15% | [10]; at 1.2 µM 0% | [10]; at 3.7 µM 0% | [10]; at 11.0 µM 5% | [10]; at 33.0 µM 47% | [11]; at 1.2 µM 0% | [11]; at 3.7 µM 2% | [11]; at 11.0 µM 7% | [11]; at 33.0 µM 9% | [11]; at 100.0 µM 9% | [13]; at 1.2 µM -4% | [13]; at 3.7 µM 4% | [13]; [17] 13% | [13]; at 11.0 µM -2% | [13]; at 33.0 µM 67% | [13]; [18] 25% | [13]; at 50.0 µM 37.7% | [1]; at 1.2 µM 1% | [1]; at 3.7 µM 5% | [1]; [17] -13% | [1]; at 11.0 µM 14% | [1]; at 33.0 µM 65% | [1]; [18] 6% | [1]; at 50.0 µM 35.1% | [16]; at 1.2 µM -2% | [16]; at 3.7 µM -3% | [16]; at 11.0 µM 2% | [16]; at 33.0 µM 14% | [16]; at 100.0 µM 57% | [14]; [17] 7% | [14]; [18] 10% | [14]; at 50.0 µM 20.5% | [15]; at 1.2 µM -15% | [15]; at 3.7 µM -3% | [15]; at 11.0 µM 4% | [15]; at 33.0 µM 47% | [2]; [17] 8% | [2]; [18] 44% | [2]; at 50.0 µM -23.2% | [3]; at 1.2 µM 1% | [3]; at 3.7 µM 4% | [3]; [17] -13% | [3]; at 11.0 µM 12% | [3]; at 33.0 µM 53% | [3]; [18] 54% | [3]; at 50.0 µM 54.4% | [4]; at 1.2 µM -1% | [4]; at 3.7 µM -2% | [4]; at 11.0 µM 1% | [4]; at 33.0 µM 57% | [5]; at 1.2 µM 1% | [5]; at 3.7 µM 0% | [5]; at 11.0 µM 4% | [5]; at 33.0 µM 47% | [6]; at 1.2 µM -1% | [6]; at 3.7 µM 4% | [6]; at 11.0 µM 15% | [7]; [17] 2% | [7]; [18] 10% | [7]; at 50.0 µM 18.4% | [8]; at 1.2 µM 4% | [8]; at 3.7 µM 16% | [8]; at 11.0 µM 37%
